Results: PubChem BioAssay (Tox21)
Records with an inconclusive call do not appear. Activity calls are given as the source filed them. Unless noted, calls follow the shape of the dose curve; as a rule, active = well fitted curve in the direction sought with a large enough effect in the repeat runs; inconclusive = weak or mixed curves; inactive = no such curve, though single readings can be large; an effect the other way counts as inactive or inconclusive.

What was measured:
[1] = qHTS assay to identify aromatase inhibitors - cell viability counter screen (AID 743084);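 also: cells stimulated with testosterone during compound exposure; nearly all actives have a fitted effect of over 55% in size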
[2] = target: Aryl hydrocarbon receptor (Homo sapiens) (UniProt P35869); test: qHTS assay to identify small molecule that activate the aryl hydrocarbon receptor (AhR) signaling pathway (AID 743085);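 also: HG2L7.5c1 human HepG2 liver cells with stably integrated DRE-driven firefly reporter; series mostly up to about 70 µM; nearly all actives have a fitted effect of over 15% in size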
How it was run: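 HepG2 cells stably carrying a 20-DRE firefly luciferase reporter (HG2L7.5c1) treated with compound for 24 hr at 37C. Luciferase read by ONE-Glo luminescence, with CellTiter-Fluor viability read first.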

[3] = qHTS assay to identify small molecule that activate the aryl hydrocarbon receptor (AhR) signaling pathway - cell viability counter screen (AID 743086);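 also: HepG2 liver cells carrying the AhR DRE luciferase reporter; series mostly up to about 70 µM; nearly all actives have a fitted effect of over 45% in size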
How it was run: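 HepG2-AhR-luc (HG2L7.5c1) cells, 4000/well, treated 24 h at 37 C with compound; viability measured as CellTiter-Fluor fluorescence after 30 min in the same wells as the luciferase read.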

[4] = target: Peroxisome proliferator-activated receptor gamma (Homo sapiens) (UniProt P37231); test: qHTS assay to identify small molecule agonists of the peroxisome proliferator-activated receptor gamma (PPARg) signaling pathway (AID 743094; active = well fitted activation curve with a large enough effect in the signal ratio in the repeat runs, not every such curve was filed as active; the % refers to the signal ratio)
How it was run: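 GeneBLAzer PPARg UAS-bla HEK293H cells were plated, rested 5 h, then exposed to compounds for 17 h at 37C. Beta-lactamase activity was read by LiveBLAzer B/G FRET substrate fluorescence after 1 h at room temperature.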

[5] = target: Peroxisome proliferator-activated receptor gamma (Homo sapiens) (UniProt P37231); test: qHTS assay to identify small molecule antagonists of the peroxisome proliferator-activated receptor gamma (PPARg) signaling pathway (AID 743191; calls by dose curve; also: series mostly up to about 63 µM; nearly all actives have a fitted effect of over 30% in size)
How it was run: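 GeneBLAzer PPARg UAS-bla HEK293H cells, 5 h post-plating, exposed to compounds 17 h at 37C. LiveBLAzer B/G FRET substrate added for 1 h at room temperature; beta-lactamase reporter read by fluorescence intensity.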

[6] = qHTS assay to identify small molecule antagonists of the peroxisome proliferator-activated receptor gamma (PPARg) signaling pathway - cell viability counter screen (AID 743194); details: Potency: co-treated with 50 nM rosiglitazone; also: nearly all actives have a fitted effect of over 55% in size
How it was run: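 Cytotoxicity counter screen in PPARg-bla HEK293H cells, same wells as reporter assay. Compounds plus 50 nM rosiglitazone (final) for 17 h at 37 C, then viability read by CellTiter-Glo luminescence.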

[7] = qHTS assay for small molecule agonists of the antioxidant response element (ARE) signaling pathway (AID 743202; active = well fitted activation curve with a large enough effect in the signal ratio in the repeat runs, not every such curve was filed as active; the % refers to the signal ratio)
How it was run: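 ARE-bla HepG2 cells (beta-lactamase reporter under the antioxidant response element), plated 5 hours, then exposed to compounds 16 hours at 37 C. LiveBLAzer B/G FRET substrate added for 2 hours at room temperature; fluorescence intensity read.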

[8] = qHTS assay for small molecule agonists of the antioxidant response element (ARE) signaling pathway - cell viability counter screen (AID 743203; calls by dose curve; also: nearly all actives have a fitted effect of over 55% in size)
How it was run: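 ARE-bla HepG2 cells were plated, rested 5 h at 37C/5% CO2, then exposed to compounds in DMSO for 16 h. Viability was read as CellTiter-Glo luminescence after 30 min at room temperature, in the same wells as the ARE screen.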

[9] = qHTS assay for small molecule activators of the heat shock response signaling pathway - cell viability counter screen (AID 743209); also: nearly all actives have a fitted effect of over 50% in size
How it was run: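 HSE-bla HeLa cells plated overnight, then exposed to Tox21 compounds (23 nL in DMSO) for 5 h at 37 C. After the bla reporter read, CellTiter-Glo was added in the same wells and luminescence read after 30 min at room temperature.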

[10] = qHTS assay for small molecule activators of the heat shock response signaling pathway (AID 743210; active = well fitted activation curve with a large enough effect in the signal ratio in the repeat runs, with a control signal flat, not every such curve was filed as active; the % refers to the signal ratio; also: series mostly up to about 63 µM)
How it was run: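 HSE-bla HeLa cells (beta-lactamase reporter under heat shock response elements), plated overnight, then exposed to compounds 5 h at 37 C; LiveBLAzer B/G FRET substrate added, 2.5 h at room temperature, fluorescence intensity read.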

Measured: Potency

Chain of Peroxisome proliferator-activated receptor gamma (Homo sapiens) (P37231 whole entry, looked up): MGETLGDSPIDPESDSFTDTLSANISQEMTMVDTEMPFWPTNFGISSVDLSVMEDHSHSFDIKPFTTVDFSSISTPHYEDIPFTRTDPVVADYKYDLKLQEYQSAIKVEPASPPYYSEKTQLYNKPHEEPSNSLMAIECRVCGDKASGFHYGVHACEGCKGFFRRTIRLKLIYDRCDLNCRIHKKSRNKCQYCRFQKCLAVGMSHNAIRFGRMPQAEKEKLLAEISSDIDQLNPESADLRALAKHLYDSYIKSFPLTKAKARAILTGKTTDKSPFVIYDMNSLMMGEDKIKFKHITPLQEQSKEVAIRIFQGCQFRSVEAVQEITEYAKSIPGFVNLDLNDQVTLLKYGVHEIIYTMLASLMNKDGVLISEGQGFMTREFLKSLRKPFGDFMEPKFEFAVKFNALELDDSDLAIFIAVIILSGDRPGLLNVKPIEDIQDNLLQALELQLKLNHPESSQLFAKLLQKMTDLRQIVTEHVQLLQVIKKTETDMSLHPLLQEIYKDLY
Chain of Aryl hydrocarbon receptor (Homo sapiens) (P35869 whole entry, looked up): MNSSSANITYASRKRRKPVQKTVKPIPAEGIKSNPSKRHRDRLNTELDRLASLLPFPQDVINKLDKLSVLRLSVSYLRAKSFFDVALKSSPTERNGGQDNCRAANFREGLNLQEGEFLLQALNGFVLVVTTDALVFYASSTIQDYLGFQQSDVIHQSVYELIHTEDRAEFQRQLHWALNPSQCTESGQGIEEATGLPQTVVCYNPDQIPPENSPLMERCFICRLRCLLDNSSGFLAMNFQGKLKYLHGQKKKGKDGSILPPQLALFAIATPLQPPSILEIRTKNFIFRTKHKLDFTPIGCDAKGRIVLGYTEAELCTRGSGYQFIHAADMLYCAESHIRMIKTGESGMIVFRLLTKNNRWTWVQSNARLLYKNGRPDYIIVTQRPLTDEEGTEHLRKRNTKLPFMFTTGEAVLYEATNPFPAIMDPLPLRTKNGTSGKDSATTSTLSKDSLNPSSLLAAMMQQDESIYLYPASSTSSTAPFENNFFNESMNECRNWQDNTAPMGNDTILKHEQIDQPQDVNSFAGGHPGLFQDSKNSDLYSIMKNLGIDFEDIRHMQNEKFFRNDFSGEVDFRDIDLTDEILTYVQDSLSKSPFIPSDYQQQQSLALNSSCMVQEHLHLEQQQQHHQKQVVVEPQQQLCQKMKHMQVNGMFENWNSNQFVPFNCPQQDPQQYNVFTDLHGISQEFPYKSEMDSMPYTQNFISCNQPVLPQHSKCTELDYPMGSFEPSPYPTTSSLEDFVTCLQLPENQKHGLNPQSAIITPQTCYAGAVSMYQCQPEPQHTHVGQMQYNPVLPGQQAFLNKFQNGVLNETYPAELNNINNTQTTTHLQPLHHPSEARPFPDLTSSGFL

COc1cc(CCN)cc(OC)c1OC
inactive: all assays above

CN(C)C(=O)Oc1cc(OC(=O)N(C)C)cc(C(O)CNC(C)(C)C)c1 (configuration not stated)
not listed: [10]
inactive: all other assays above

CCCCOC(C)=O
not listed: [10]
inactive: all other assays above

CN(C)CCc1c[nH]c2cccc(OP(=O)(O)O)c12
inactive: all assays above

COc1ccc(C=O)cc1O
inactive: all assays above

COC(=O)c1ccc(CBr)cc1
inactive: all assays above

CCN(CC)C1CCCCC1
inactive: all assays above

CC(C)(O)C(Cl)(Cl)Cl
not listed: [10]
inactive: all other assays above

Cc1ccc2c(c1)C1CN(C)CCC1N2 (configuration not stated)
inactive: all assays above

CC1=C2[C@H]3OC(=O)[C@@H](C)[C@@H]3CC[C@@]2(C)C=CC1=O
not listed: [7]
inactive: all other assays above

OCC(Cl)CCl (configuration not stated)
not listed: [9]
inactive: all other assays above

C=CC1(C)OC(=O)N(c2cc(Cl)cc(Cl)c2)C1=O (configuration not stated)
inactive: all assays above

COC(=O)[C@@H](N)CCCN/C(N)=N/[N+](=O)[O-]
not listed: [7]
inactive: all other assays above

O=c1[nH]oc2c1CCNC2
inactive: all assays above

CCC(=O)OC1(c2ccccc2)CCN(C)CC1
inactive: all assays above

NCCOS(=O)(=O)O
inactive: all assays above

CN(CCO)CCO
not listed: [7]
inactive: all other assays above

CC(C)(C)C(=O)Cl
inactive: all assays above

CC(=O)CN(CC(C)=O)N=O
inactive: all assays above

ClCCCCCCCl
inactive: all assays above

C#CCOC(=O)/C=C(C)/C=C/CC(C)CCCC(C)C (configuration not stated)
inactive: all assays above

CCC1(c2cccc(O)c2)CCCCN(C)C1 (configuration not stated)
inactive: all assays above

CC[C@H](N)c1ccccc1
inactive: all assays above

CCOc1cc(OP(=S)(OC)OC)nc(CC)n1
inactive: all assays above

CCN(CC)CCOC(=O)C(O)(c1ccccc1)c1ccccc1
not listed: [7]
inactive: all other assays above

CCC(=O)c1ccc(Cl)cc1
inactive: all assays above
